Drawing on PubChem BioAssay AID2796 (The Scripps Research Institute Molecular Screening Center, 2010), this text covers activation for 61 compounds.

Hit rate of the full screen: of about 320,000 compounds, about 8,000 (2.5%) were called active. Cut-off read from the data, not from the text of the source: active = activation above about 47%; inactive = the rest. What follows is part of a selection rich in actives, with near analogues and random picks from the rest.

In this experiment the target is Aryl hydrocarbon receptor (Homo sapiens) (UniProt P35869). The experiment is described as follows: AHR activators, primary screen, cell-based, luminescence, luciferase reporter, human (AID 2796).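 Note: 0% = vehicle wells and 100% = reference agonist.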 Particulars: AHR-responsive luciferase reporter cells, at 5 µM, active compounds read high. (In general: In a reporter assay the amount or activity of a reporter protein is the signal.)
Aryl hydrocarbon receptor (Homo sapiens), sequence (P35869 whole entry, looked up): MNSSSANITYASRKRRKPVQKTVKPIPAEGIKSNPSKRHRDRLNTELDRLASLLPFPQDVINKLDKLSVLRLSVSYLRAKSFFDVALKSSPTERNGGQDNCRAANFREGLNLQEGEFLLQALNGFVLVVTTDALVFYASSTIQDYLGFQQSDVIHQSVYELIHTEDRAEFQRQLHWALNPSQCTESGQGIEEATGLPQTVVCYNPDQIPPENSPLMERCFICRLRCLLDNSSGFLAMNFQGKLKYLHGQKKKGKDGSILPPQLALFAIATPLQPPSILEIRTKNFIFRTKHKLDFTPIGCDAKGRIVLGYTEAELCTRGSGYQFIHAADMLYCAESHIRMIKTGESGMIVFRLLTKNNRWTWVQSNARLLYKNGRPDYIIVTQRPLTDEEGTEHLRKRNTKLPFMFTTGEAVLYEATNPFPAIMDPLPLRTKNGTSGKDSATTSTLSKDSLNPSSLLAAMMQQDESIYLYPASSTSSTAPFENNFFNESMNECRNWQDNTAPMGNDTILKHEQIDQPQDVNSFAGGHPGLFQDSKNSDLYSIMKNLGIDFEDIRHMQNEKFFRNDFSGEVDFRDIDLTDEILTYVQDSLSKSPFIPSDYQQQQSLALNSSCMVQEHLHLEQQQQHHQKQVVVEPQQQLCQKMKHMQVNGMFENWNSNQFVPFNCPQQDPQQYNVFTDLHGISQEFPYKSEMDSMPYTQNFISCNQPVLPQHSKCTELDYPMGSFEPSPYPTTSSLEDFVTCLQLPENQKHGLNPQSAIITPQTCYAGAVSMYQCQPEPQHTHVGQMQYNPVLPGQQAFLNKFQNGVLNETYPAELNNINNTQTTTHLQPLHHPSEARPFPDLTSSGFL
For `COc1ccc(CN2CCN(Cc3cn(C)nc3-c3ccccc3)CC2CCO)c(C)c1C` (stereo unspecified), the activation was 2.04% (inactive).
As for `CC(=O)c1ccc(NC(=O)CCNS(=O)(=O)c2cc(Br)cnc2N)cc1`, the activation is 2.25% (inactive).
The result for `Cc1ccc2nc(-c3ccccn3)cc(C(=O)Nc3ccc4c(c3)OCO4)c2c1` reads 47.8% (active); that for `COc1ccc(/C=C/c2noc(-c3ccccc3OC(C)=O)n2)cc1`, 2.04% (inactive).
`CCOC(=O)C1CCN(S(=O)(=O)c2c(C)noc2C)CC1`: the activation is -0.3% (inactive).
The value for `O=[N+]([O-])c1cc(S(=O)(=O)NCCc2ccccn2)ccc1Cl` was -0.28% (inactive); that for `CCNC(=O)N(CC)C[C@H]1N[C@@](CC)(C(=O)OC)[C@H]2C(=O)N(Cc3ccccc3)C(=O)[C@@H]12` was -0.15% (inactive); that for `CCOc1cc(/C=N/NC(=O)c2cc(-c3ccccc3)nc3ccccc23)ccc1O` was 16.1% (inactive).
As for `CC(=O)Nc1ccc(S(=O)(=O)NC(C)C(=O)OCCOc2ccc(F)cc2)cc1` (stereo unspecified), the activation was -0.37% (inactive).
For the compound `O=C(Nc1ccc(N2CCCCC2)cc1)c1cc(S(=O)(=O)N2CCOCC2)ccc1F`, the activation is 0.49% (inactive).
The result for `CCOC(=O)C(=Cc1ccccc1OC)C(=O)OCC` reads -3.1% (inactive).
The value for `Nc1nc(O)c(CC(=O)O)s1` was 1.52% (inactive); that for `Fc1ccc(CSc2nnc(-c3cc4c(s3)-c3ccccc3CC4)o2)cc1` was 51.6% (active).
The value for `O=[N+]([O-])c1ccc(Oc2ccc(F)cc2Br)c2ccncc12` was 15.1% (inactive); that for `Cc1nc(NC(=O)CN(C)S(=O)(=O)c2ccc(Cl)cc2)sc1C` was 5.19% (inactive); that for `COc1ccc(C(=O)Nc2cc(S(=O)(=O)N3CCCC3)ccc2Cl)cc1` was 3.58% (inactive).
For `COc1ccccc1NC(=O)c1c(Br)cnn1C`, the activation is 57.9% (active).
For the compound `COc1ccc(CN2CCCC(C(=O)N3CCCCC3)C2)cc1` (stereo unspecified), the activation is -0.87% (inactive).
The result for `Cc1sc2ncnc(Sc3nc4ccccc4s3)c2c1C` reads 47.2% (active).
In the case of `COc1cc(/C=C/C(=O)OCC(=O)NC2CC2)cc(OC)c1OC`, the activation is 1.12% (inactive).
Take `C=CCNC(=O)CSc1nc2sc(C)c(C)c2c(=O)[nH]1`: the activation was 107% (active).
Regarding `Cc1cc(=O)oc2cc(NC(=O)C(C)Oc3ccccc3)ccc12` (stereo unspecified), the activation is 2.24% (inactive).
Take `C[C@H](C(=O)CC(=O)OC(C)(C)C)[C@H](O)c1ccc(C(F)(F)F)cc1`: the activation is 1.94% (inactive).
With `Cc1cccc(N(C(=O)Cn2nnc(-c3ccc(C)o3)n2)C(C(=O)NC2CCCC2)c2ccncc2)c1` (stereo unspecified), the activation is -1.02% (inactive).
For the compound `O=C(NCc1ccc2c(c1)OCO2)C(=O)NCC1OCCN1S(=O)(=O)c1ccc(F)cc1` (stereo unspecified), the activation was 1.35% (inactive).
As for `Cc1nnc(C)c2c(C)n(N)c(C)c12`, the activation is -0.81% (inactive).
For `Cc1ccc(-c2nc(C#N)c(NCCCn3ccnc3)o2)cc1`, the activation was 124% (active).
Consider `CCc1ccccc1NC(=O)c1ccc2snnc2c1`, for which the activation was 0.7% (inactive).
The result for `Fc1ccc(-c2nnc(CSc3nnc(-c4ccc5c(c4)OCO5)o3)o2)cc1` reads 11.2% (inactive).
`Cc1csc(NC(=S)Nc2cccc(Cl)c2)n1`: the activation was 81.2% (active).
Turning to `COc1ccc(OC)c(-c2csc(NC(=O)C3=NNC(=O)CC3)n2)c1`, the activation is 12.8% (inactive).
In the case of `Cc1c(CN2CCC(n3nccc3NC(=O)CCc3ccccc3)CC2)cnn1C`, the activation is 1.39% (inactive).
On to `Cc1cccc(NC(=O)c2ccc(S(=O)(=O)N(C)c3ccccc3)cc2)n1`, for which the activation is 13.7% (inactive).
Regarding `COc1ccc(CC(=O)OC(C)C(=O)Nc2ccc(S(N)(=O)=O)cc2)cc1` (stereo unspecified), the activation was 0.17% (inactive).
With `Oc1cccc2ccc(/C=C/c3ccc(Br)s3)nc12`, the activation is 52.2% (active).
`CCS(=O)(=O)c1ccc(O)c(NC(=O)COc2ccc(Cl)cc2)c1`: the activation was -3.28% (inactive).
Turning to `COc1cccc(OC)c1C(=O)Nc1c(C(=O)N2CCN(c3ccccn3)CC2)oc2ccccc12`, the activation is -3.46% (inactive).
As for `O=C(Nc1ccc(N2C(=O)c3cccc4cccc(c34)C2=O)cc1)c1ccc(N2CCCCC2)c([N+](=O)[O-])c1`, the activation is -0.89% (inactive).
The value for `Cc1ccc(S(=O)(=O)NCC(=O)N(CC(=O)NC(C)(C)C)Cc2cccs2)cc1` was 3.31% (inactive); that for `CCN1CCN(C(=O)c2cc3cc4ccc(OC)cc4nc3s2)CC1` was 2.17% (inactive).
The result for `COc1ccc(C(=O)NC(=S)N2CCNC(=O)C2CC(=O)OC(C)C)cc1` (stereo unspecified) reads 5.47% (inactive).
As for `COc1ccc(S(=O)(=O)N2CCCCC2)cc1NC(=O)COc1ccccc1`, the activation is -0.98% (inactive).
`Cc1cccc(C)c1Nc1nnc(SCC(=O)NCCCN2CCCC2=O)s1`: the activation was -0.54% (inactive).
As for `COc1ccc(OCc2cc(C(=O)N3CCCC3)no2)c2ccccc12`, the activation was 50.9% (active).
Turning to `Cn1ncc(Br)c1C(=O)NCc1cccs1`, the activation is -1.33% (inactive).
Turning to `O=C1c2ccccc2C2=Nc3ccccc3SC(c3ccccc3F)C12` (stereo unspecified), the activation was 74.3% (active).
As to `Cc1ccsc1C(=O)NC1CCCCC1C` (stereo unspecified), the activation was -0.06% (inactive).
For the compound `CN(Cc1ccccc1)C(=O)C(=O)c1cn(CC(=O)N2CCCC2)c2ccccc12`, the activation was 0.47% (inactive).
Consider `CC1CCCN(S(=O)(=O)c2ccc(N(C(=O)c3cnccn3)C(C(=O)NC3CCCCC3)c3cccs3)cc2)C1` (stereo unspecified), for which the activation is 2.59% (inactive).
For the compound `COc1ccc(N(CC(=O)N2CCOCC2)S(=O)(=O)c2ccccc2)cc1Cl`, the activation was 0.59% (inactive).
Consider `Cc1ccc(Cl)cc1NC(=O)COC(=O)C1CCCCC1`, for which the activation is 0.36% (inactive).
Consider `COc1ccc(/C=N/n2nnnc2N)cc1OC`, for which the activation is 9.89% (inactive).
`C=CCNc1nc(C)nc(OC)n1`: the activation was -0.26% (inactive).
The value for `COc1ccc(/C=C(\C#N)c2c[nH]c3ccccc23)cc1` was 53.6% (active); that for `O=C1NC(=O)C(c2ccc(Cl)cc2)N1` (stereo unspecified) was -2.18% (inactive).
As for `Fc1ccc(-c2ccc(NCCN3CCOCC3)nn2)cc1`, the activation was 2.58% (inactive).
`COCCNC(=S)N(CCc1c(C)[nH]c2ccc(C)cc12)Cc1cccnc1`: the activation was 20.1% (inactive).
With `FC(F)(F)c1ccc2c3n(nc2c1)CCN=C3c1ccc(Cl)cc1`, the activation is 73.6% (active).
The value for `CCOC(=O)N1CCC(Nc2c(NCCCN3CCN(CC)CC3)c(=O)c2=O)CC1` was 0.42% (inactive).
Regarding `COc1ccc(NS(=O)(=O)c2ccc(NC(=O)c3ccc(N(C)S(C)(=O)=O)cc3)cc2)cc1`, the activation was -0.42% (inactive).
The value for `CCN(CCCNC(=O)CSc1cc(=O)n(C)c2cc(Cl)ccc12)Cc1ccccc1` was -0.33% (inactive).
